# Results: PMC7883291
# Experiments:
# Assay in all cases: cross-link between two proteins; cross-linking mass spectrometry
# [1] = target: Cytochrome b-c1 complex subunit 2, mitochondrial (UniProt P23004)
# [2] = target: NADH dehydrogenase [ubiquinone] 1 alpha subcomplex subunit 1 (UniProt Q02377)
# [3] = target: NADH dehydrogenase [ubiquinone] 1 alpha subcomplex subunit 13 (UniProt Q95KV7)
# [4] = target: NADH dehydrogenase [ubiquinone] 1 alpha subcomplex subunit 7 (UniProt Q05752)
# [5] = target: NADH dehydrogenase [ubiquinone] 1 beta subcomplex subunit 11, mitochondrial (UniProt Q8HXG5)
# Chain of NADH dehydrogenase [ubiquinone] 1 beta subcomplex subunit 11, mitochondrial (Q8HXG5 whole entry, one chain of several): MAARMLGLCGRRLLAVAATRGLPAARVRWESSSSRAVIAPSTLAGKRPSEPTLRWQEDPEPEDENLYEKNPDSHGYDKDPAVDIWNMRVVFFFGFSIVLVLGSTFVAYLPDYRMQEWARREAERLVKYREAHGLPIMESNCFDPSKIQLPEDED
# [6] = target: NADH dehydrogenase [ubiquinone] 1 beta subcomplex subunit 4 (UniProt P48305)
# Chain of NADH dehydrogenase [ubiquinone] 1 beta subcomplex subunit 4 (P48305 whole entry, one chain of several): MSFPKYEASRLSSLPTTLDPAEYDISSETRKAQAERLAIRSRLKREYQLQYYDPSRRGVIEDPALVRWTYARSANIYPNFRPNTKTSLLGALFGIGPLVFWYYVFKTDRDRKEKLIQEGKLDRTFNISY
# [7] = target: NADH dehydrogenase [ubiquinone] iron-sulfur protein 4, mitochondrial (UniProt Q02375)
# Chain of NADH dehydrogenase [ubiquinone] iron-sulfur protein 4, mitochondrial (Q02375 whole entry): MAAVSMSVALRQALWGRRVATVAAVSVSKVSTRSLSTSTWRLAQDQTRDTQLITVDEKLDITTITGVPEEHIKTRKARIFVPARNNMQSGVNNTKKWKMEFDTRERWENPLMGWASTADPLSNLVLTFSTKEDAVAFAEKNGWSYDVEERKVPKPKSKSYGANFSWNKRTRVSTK
# Chain of Cytochrome b-c1 complex subunit 2, mitochondrial (P23004 whole entry, one chain of several): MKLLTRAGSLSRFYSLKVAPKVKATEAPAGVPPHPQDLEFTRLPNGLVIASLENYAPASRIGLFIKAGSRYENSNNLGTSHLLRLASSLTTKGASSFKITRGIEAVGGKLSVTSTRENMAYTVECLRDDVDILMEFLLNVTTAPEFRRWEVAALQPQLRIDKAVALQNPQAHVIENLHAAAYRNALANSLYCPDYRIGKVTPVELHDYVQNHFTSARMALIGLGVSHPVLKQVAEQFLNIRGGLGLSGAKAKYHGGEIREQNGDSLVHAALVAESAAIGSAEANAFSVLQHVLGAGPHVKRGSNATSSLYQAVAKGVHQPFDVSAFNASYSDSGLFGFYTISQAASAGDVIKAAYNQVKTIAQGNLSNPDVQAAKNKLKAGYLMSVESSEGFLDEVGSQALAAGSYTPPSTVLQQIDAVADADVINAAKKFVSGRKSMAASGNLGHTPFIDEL
# Chain of NADH dehydrogenase [ubiquinone] 1 alpha subcomplex subunit 7 (Q05752 whole entry, one chain of several): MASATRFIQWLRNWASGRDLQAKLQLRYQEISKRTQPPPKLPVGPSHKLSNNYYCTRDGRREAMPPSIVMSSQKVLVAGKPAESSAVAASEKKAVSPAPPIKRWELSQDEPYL
# Chain of NADH dehydrogenase [ubiquinone] 1 alpha subcomplex subunit 6, Q02366 (Q02366 whole entry, one chain of several): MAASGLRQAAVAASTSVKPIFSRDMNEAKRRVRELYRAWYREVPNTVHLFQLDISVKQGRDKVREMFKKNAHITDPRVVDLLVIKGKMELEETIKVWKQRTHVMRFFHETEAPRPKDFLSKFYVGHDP
# Chain of NADH dehydrogenase [ubiquinone] 1 alpha subcomplex subunit 1 (Q02377 whole entry, one chain of several): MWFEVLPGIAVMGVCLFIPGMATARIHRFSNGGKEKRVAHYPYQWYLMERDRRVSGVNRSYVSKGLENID
# Chain of NADH dehydrogenase [ubiquinone] 1 alpha subcomplex subunit 13 (Q95KV7 whole entry, one chain of several): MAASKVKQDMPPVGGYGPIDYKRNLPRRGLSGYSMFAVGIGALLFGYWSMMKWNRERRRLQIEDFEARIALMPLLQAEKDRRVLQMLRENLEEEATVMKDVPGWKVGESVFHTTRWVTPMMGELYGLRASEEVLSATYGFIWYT
substance,measurement,setting,value
"Cytochrome b-c1 complex subunit 7, P00129",listed as a hit,[1],yes
"Cytochrome c1, heme protein, mitochondrial, P00125",listed as a hit,[1],yes
"NADH dehydrogenase [ubiquinone] 1 alpha subcomplex subunit 8, P42029",listed as a hit,[2],yes
"NADH dehydrogenase [ubiquinone] iron-sulfur protein 5, Q02379",listed as a hit,[3],yes
"NADH dehydrogenase [ubiquinone] 1 alpha subcomplex subunit 5, P23935",listed as a hit,[4],yes
"NADH dehydrogenase [ubiquinone] 1 beta subcomplex subunit 9, Q02369",listed as a hit,[5],yes
"NADH dehydrogenase [ubiquinone] 1 beta subcomplex subunit 8, mitochondrial, Q02372",listed as a hit,[5],yes
"Cytochrome b-c1 complex subunit 1, mitochondrial, P31800",listed as a hit,[6],yes
"NADH dehydrogenase [ubiquinone] iron-sulfur protein 3, mitochondrial, P23709",listed as a hit,[7],yes
"NADH dehydrogenase [ubiquinone] 1 alpha subcomplex subunit 6, Q02366",listed as a hit,[7],yes
